G9a inh = inhibitors of human histone lysine methyltransferase G9a; G9a H3K9 monomethylation, AlphaScreen, 2 h; Potency, µM (top dose mostly 102 µM), actives largely listed as inhibitors; hit rate 8.8% among 350,000; also: nearly all actives have a fitted effect of over 75% in size
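Methyltransferase reactions run at room temperature for 2 h (20 nM enzyme, 500 nM biotin-H3K9 peptide, 20 uM SAM) after a 15 min compound preincubation; product detected by AlphaScreen beads and anti-H3K9me1 antibody.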
HP1b binding inh = blocks HP1-beta chromodomain binding to methylated histone tails; P83916; Potency, µM (top dose mostly 114 µM), most hits filed as inhibitors; AID 540317; hit rate 0.56% among 390,000; AlphaScreen HP1-beta / biotin-H3K9me3 peptide binding; also: nearly all actives have a fitted effect of over 70% in size
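Compound inhibition of the preformed complex between 50 nM HP1-beta and 50 nM biotinylated H3K9me3 peptide was read by AlphaScreen. Buffer was PBS pH 7.4 with 0.01% Tween-20. Incubations ran 30 min at room temperature, with 10 ug/mL donor/acceptor beads.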
Six1-Eya2 blk = blocks human Six1 binding to Eya2; AlphaScreen GST-Six1/His-Eya2 binding, biochemical; stronger effect = lower value; activity change, % (concentration not given with the values); hit rate 0.56% among 360,000; in the data active = activity change below about -65%; inconclusive = mostly about -30% to -63%
Target sequence (O00167 whole entry, looked up): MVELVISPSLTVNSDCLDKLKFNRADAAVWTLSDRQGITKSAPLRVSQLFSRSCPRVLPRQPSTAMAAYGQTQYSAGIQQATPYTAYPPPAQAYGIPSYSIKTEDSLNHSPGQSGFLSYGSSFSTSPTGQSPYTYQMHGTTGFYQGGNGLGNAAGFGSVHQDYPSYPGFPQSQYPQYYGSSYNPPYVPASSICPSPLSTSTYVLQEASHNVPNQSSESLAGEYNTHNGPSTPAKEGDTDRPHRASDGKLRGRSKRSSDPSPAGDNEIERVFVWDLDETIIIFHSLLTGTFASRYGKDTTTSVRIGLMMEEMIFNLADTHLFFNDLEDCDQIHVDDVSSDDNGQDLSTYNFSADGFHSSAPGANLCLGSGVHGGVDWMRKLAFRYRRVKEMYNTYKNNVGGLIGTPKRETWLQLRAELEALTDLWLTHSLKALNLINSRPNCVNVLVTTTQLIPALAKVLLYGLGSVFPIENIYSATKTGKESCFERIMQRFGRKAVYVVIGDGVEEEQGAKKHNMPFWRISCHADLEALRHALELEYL
Target sequence (Q15475 whole entry, looked up): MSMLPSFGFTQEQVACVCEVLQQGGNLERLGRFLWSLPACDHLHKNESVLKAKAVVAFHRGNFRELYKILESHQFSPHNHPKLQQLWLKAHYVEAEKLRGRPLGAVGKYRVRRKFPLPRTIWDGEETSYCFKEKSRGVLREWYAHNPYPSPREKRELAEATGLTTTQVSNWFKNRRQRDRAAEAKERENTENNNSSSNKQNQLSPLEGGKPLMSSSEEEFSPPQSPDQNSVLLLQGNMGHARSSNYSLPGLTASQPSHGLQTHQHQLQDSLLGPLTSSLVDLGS
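AlphaScreen with GST-Six1 and His-Eya2 (5X mix: 250 nM and 500 nM), glutathione donor and nickel acceptor beads; buffer 50 mM Tris pH 8.0, 300 mM NaCl, 1 mM TCEP; 1 h at 37 C in the dark.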
CtBP-E1A blk = blocks the CtBP interaction with E1A. AlphaScreen GST-E1A/His-CtBP binding, 1536-well; stronger effect = lower value. activity change, % (no concentration beside the values). hit rate 0.49% among 340,000. AID 651724; in the data active = activity change below about -65%; inconclusive = mostly about -30% to -63%
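GST-E1A and His-tagged CtBP (125 nM each as 5X stock) were preincubated with pin-transferred compound for 2 h at 37 °C in the dark, then glutathione donor and nickel acceptor beads were added for 1 h before AlphaScreen reading.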
JMJD2A Tudor = JMJD2A Tudor domain (human) inhibition; AlphaScreen JMJD2A-Tudor / H3K4me3 peptide binding; Potency, µM (series often up to 114 µM), usual class: inhibitors; hit rate 4.4% among 390,000; also: nearly all actives have a fitted effect of over 50% in size
BAZ2B inh = blocks human BAZ2B | Q9UIF8 | AlphaScreen BAZ2B-H3K14Ac peptide displacement | Potency, µM (top dose mostly 114 µM), most hits filed as inhibitors | hit rate 4.4% among 360,000 | AID 504333; also: nearly all actives have a fitted effect of over 60% in size
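Compounds, titrated to a top concentration of 110 uM, were incubated 30 min at room temperature with preformed BAZ2B/acetyl-K14 H3 peptide complex (50 nM each). Proximity signal was measured by AlphaScreen after 20 min with beads.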
A number is an active result; i = inactive; ? = inconclusive; nt = no result given; ! = repeats disagree; [ ] = remark or other dose. Rows were chosen to be rich in hits. Some 10% of all compounds tested hit in one or more screens of this group. Unless noted, calls follow the shape of the dose curve; as a rule, active = well fitted inhibition curve with a large enough effect; inconclusive = small, poorly fitted or top-dose-only effect; inactive = no such curve, though single readings can be large or run the other way.

SMILES	G9a inh	HP1b binding inh	Six1-Eya2 blk	CtBP-E1A blk	JMJD2A Tudor	BAZ2B inh
COCC(C)NC(=O)c1cnn2c(C(F)F)cc(-c3ccccc3)nc12 (stereo not drawn)	i	i	nt	nt	i	i
Cc1ccc(C)c(-c2[nH]c3c(c2-c2c(-n4cccc4)n(C)c(=O)[nH]c2=O)c(=O)[nH]c(=O)n3C)c1	i	i	nt	nt	i	i
O=[N+]([O-])c1ccc(NN=C2CC3CCC2C3)c([N+](=O)[O-])c1 (stereo not drawn)	nt	nt	i	i	nt	nt
COC(=O)[C@H]1C2CC3c4[nH]c5ccccc5c4CCN3CC2CC[C@@H]1O (stereo partly drawn)	i	nt	nt	nt	nt	nt
COc1ccc(OC)c(CNS(=O)(=O)c2ccc(-c3cc(C(F)(F)F)on3)s2)c1	i	i	nt	nt	i	i
Cc1cc(Cl)ccc1NC(=S)NCc1ccccc1Cl	i	i	i	i	i	i
Cc1cc(C)cc(N2C(=O)C=CC2=O)c1	nt	13µM	i	i	20µM	nt
COc1cccc(C2=Nn3c(nnc3-c3ccccc3OC)SC2)c1	nt	nt	nt	nt	79.4µM	nt
CC(C)NC(=O)CSc1nc2ccccc2c(=O)n1Cc1ccc(C(=O)NC(C)C)cc1	i	i	nt	nt	i	i
Oc1ccc(N2CCN(c3ncnc4sc(-c5ccccc5)cc34)CC2)cc1	3.2µM	?	i	i	16µM	40µM
C1=C(c2ccc(-c3ccccc3)cc2)Nc2ncnn2C1c1ccco1 (stereo not drawn)	31.6µM	i	i	i	i	i
CCOC(=O)C1=C(O)/C(=C/c2ccc(-c3ccccc3C(=O)O)o2)SC1=Nc1ccc(OC)cc1	i[12.7 µM]	i	i	i	i	i
CCOc1ccc(CCNC(=O)Cn2ncc3c(=O)oc4ccc(C)cc4c32)cc1	i	i	nt	nt	i	i
CC(C)(C)n1cnc2cc(NCc3ccc(Br)cc3)ccc21	50µM	?	i	i	20µM	32µM
O=C(O)c1ccc(/C=N/NC(=S)NCCN2CCOCC2)cc1	i	i	i	i	32µM	i
CCc1ccc(OCC2c3cc(OC)c(OC)cc3CCN2C(=O)Cc2ccc(OC)c(OC)c2)cc1 (stereo not drawn)	i	?	nt	nt	?	?
C=CCn1c(COc2ccccc2)nnc1SCC(=O)N/N=C/c1cc(Cl)ccc1O	i	i	?	?	i	i
CCOC(=O)c1c(C)[nH]c(C)c1S(=O)(=O)N1CCCC(C(=O)N2CCN(c3ccccc3F)CC2)C1 (stereo not drawn)	i	i	nt	nt	?	?
COC(=O)c1ccc(/C=N/N2CCN(Cc3ccccc3Cl)CC2)cc1	i	i	i	i	8.9µM	i
CCn1c(=O)cc(OCC(=O)N2CCN(c3ccc(C)cc3)C(C)C2)c2ccccc21 (stereo not drawn)	6.3µM	i	nt	nt	i	?
Cc1cc(F)ccc1NCc1cccnc1	i[12.7 µM]	?	i	i	i	i
COC(=O)c1cc2oc3ccccc3c2n1Cc1ccc(Cl)cc1	i	i	nt	nt	i	i
O=C(NCCOc1ccccc1-c1ccccc1)c1ccco1	i	i	i	i	i	i
N#C/C(=C/c1cn(-c2ccccc2)nc1-c1cccc(OCc2ccc(F)cc2)c1)C(=O)NCCCn1ccnc1	i	i	i	i	16µM	10µM
COc1ccccc1CCn1c(=O)c(-c2ccccc2)nc2cncnc21	i[12.7 µM]	nt	nt	nt	nt	nt
SMILES	G9a inh	HP1b binding inh	Six1-Eya2 blk	CtBP-E1A blk	JMJD2A Tudor	BAZ2B inh
CSC1=C(C#N)C(c2ccncc2)C(C(=O)Nc2ccccc2)=C(C)N1 (stereo not drawn)	25.1µM	i	i	i	i	i
Cc1nc(N2CCN(C)CC2)c2cc(-c3ccccc3)sc2n1	50µM	i	i	i	i	i
COc1ccc(-c2cn3nc(N4CCCC(C(=O)Nc5cccc(OC)c5)C4)sc3n2)cc1 (stereo not drawn)	?	i	nt	nt	i	i
Cc1cc(C)cc(C(=O)NC(=S)Nc2ccc3c(c2)OCCO3)c1	25.1µM	?	?	i	?	?
O=c1cc(N2CCN(Cc3ccccc3)CC2)[nH]c(=O)n1-c1cccc(C(F)(F)F)c1	i	i	i	i	i	i
CCc1nnc(NC(=O)c2cc(-c3ccccn3)nc3ccccc23)s1	?	i	i	nt	i	?
NS(=O)(=O)c1ccc(CCNCC(=O)NC2CC2)cc1	50µM	?	i	i	4.5µM	?
NC(=O)Nc1ccc(Oc2ncc(C(F)(F)F)cc2Cl)cc1	i	i	i	i	?	i
COc1ccc(NC(=O)C2(C)CCN2Cc2ccccc2Cl)cc1OC (stereo not drawn)	nt	nt	i	i	nt	nt
COc1ccc(NC(=O)CCc2c(C)nc3c(-c4ccc(F)cc4)c(C)nn3c2C)c(OC)c1	i	i	nt	nt	i	i
O=C(Nc1nnc(-c2ccccc2)o1)C1CCCN1S(=O)(=O)c1cccs1 (stereo not drawn)	i	i	i	i	?	50µM
NC(=O)C(CC(=O)O)NC(=O)[C@@H]1CCCCNc2c(I)cc([N+](=O)[O-])cc2C(=O)N[C@@H](CO)C(=O)NCC(=O)N1 (stereo partly drawn)	28µM	nt	nt	nt	nt	?
CC(C)C[C@@H](CNCC(=O)[C@H](Cc1ccccc1)NC(=O)c1[nH]cnc1C(=O)N[C@@H](C)CN)NC(=O)c1nc[nH]c1C(=O)N[C@@H](CC(=O)O)C(=O)O	nt	i	i	i	?	nt
C#CCOCCOCCOCCNc1nc(N2CCOCC2)nc(N2CCN(C(=O)[C@H](Cc3ccc(O)cc3)n3cc([C@@H](N)C(C)CC)nn3)CC2)n1 (stereo partly drawn)	?	i	i	i	?	i
CCCCCn1c(=O)[nH]c2cc(C(=O)NC(C)CC)ccc2c1=O (stereo not drawn)	i	i	nt	nt	i	i
O=C(COC(=O)CCc1nc2ccccc2n1-c1ccccc1)Nc1ccc(N2CCCCC2)cc1	10µM	i	i	i	i	?
CN(C)c1ccc(C(CNC(=O)c2ccc(C(C)(C)C)cc2)N2CCOCC2)cc1 (stereo not drawn)	11µM	i	nt	nt	?	35µM
COc1ccc(OC)c(C(=O)NC(CC(N)=O)c2ccc(NC(C)C)c([N+](=O)[O-])c2)c1 (stereo not drawn)	?	i	i	i	i	i
COc1ccc(NC(=O)c2c(NC(=O)CCC(=O)O)sc(-c3ccccc3)c2C)cc1	5.62µM	i	i	nt	i	i
COc1ccccc1OCCn1ccnc1	nt	?	i	i	3.5µM	?
CCN(CC)c1ccc(NC(=O)Cn2nc(C)n3cccc3c2=O)c(C)c1	i	i	nt	nt	i	i
Cc1nn(CC(=O)NCc2ccc(N(C)C)cc2)c(=O)c2c(C)n(-c3ccc(Cl)cc3)nc12	i	i	nt	nt	i	i
N#C/C(=C\c1cccc(O)c1)C(=O)N1CCCCC1	nt	i	i	i	i	i
O=C1/C(=C/c2ccccc2)SC(=S)N1C1CCS(=O)(=O)C1 (stereo not drawn)	?	i	i	i	i	i
O=C(NCc1ccco1)/C(=C/c1ccco1)NC(=O)c1ccco1	40µM	i	i	i	i	i
Cc1c([N+](=O)[O-])cc(N2C(=O)C=CC2=O)cc1[N+](=O)[O-]	nt	35µM	i	i	22µM	nt
O=C(Nc1ccc(N2CCCCC2)cc1)c1ccccc1	?	i	i	i	i	i
COc1ccc(NC(=O)CSc2n[nH]c(-c3ccccn3)n2)cc1	i	i	-92	-79	4µM	3.5µM
COc1ccccc1CNC(=O)C(=O)NCC(c1cccnc1)N1CCN(c2ccccc2)CC1 (stereo not drawn)	i	i	nt	nt	i	i

Screening results: PubChem, National Center for Advancing Translational Sciences (NCATS)
